The panel holds about 79,000 compounds, 15% with a hit somewhere; the sample as a whole holds those more often. The source made the active and inactive calls. No stated cut-off is given here; in the data, active means growth inhibition above about 70%; inactive means the rest.
Key:
[1] = NCI Yeast Anticancer Drug Screen. Data for the rad52 strain (AID 147);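 further: 0% = growth of vehicle-treated control cultures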; details: S. cerevisiae rad52 mutant growth inhibition, stronger effect = higher value
Outline: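 Vehicle-treated cultures served as the reference for growth inhibition of compound-exposed yeast bearing a DNA repair mutation.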

[2] = NCI Yeast Anticancer Drug Screen. Data for the wt1 strain (AID 149);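 further: 0% = growth of vehicle-treated wt1 cultures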; details: S. cerevisiae wt1 strain (SPY 50644) growth inhibition, stronger effect = higher value
Outline: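 wt1 strain grown with compound or vehicle; inhibition taken from the growth difference.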

[3] = NCI Yeast Anticancer Drug Screen. Data for the rad50EPP+ strain (AID 151);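 further: 0% = growth of vehicle-treated control cultures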; details: S. cerevisiae rad50 mutant strain, stronger effect = higher value
Outline: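 In this screen, rad50EPP+ yeast were exposed to compounds. Growth inhibition was scored against vehicle-treated controls.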

[4] = NCI Yeast Anticancer Drug Screen. Data for the mgt1 strain (AID 153); details: S. cerevisiae mgt1 mutant growth inhibition, stronger effect = higher value
Outline: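 mgt1 strain exposed; growth vs vehicle control recorded as inhibition.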

[5] = NCI Yeast Anticancer Drug Screen. Data for the rad50 strain (AID 155);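 further: 0% = growth of vehicle-only cultures of the same strain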; details: S. cerevisiae rad50 strain growth inhibition, stronger effect = higher value
Outline: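 DNA repair mutant yeast, compound exposure, growth read-out; inhibition is taken relative to vehicle.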

[6] = NCI Yeast Anticancer Drug Screen. Data for the mec2-1 strain (AID 157); details: S. cerevisiae mec2-1 strain, stronger effect = higher value
Outline: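 Vehicle-treated cultures served as reference for growth inhibition of compound-exposed mec2-1 yeast.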

[7] = NCI Yeast Anticancer Drug Screen. Data for the rad14 strain (AID 159);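 further: 0% = growth of vehicle-treated control cultures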; details: S. cerevisiae rad14 strain growth inhibition, stronger effect = higher value
Outline: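 DNA repair-defective yeast, compound-exposed; % growth inhibition derived by comparison with vehicle-treated controls.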

[8] = NCI Yeast Anticancer Drug Screen. Data for the sgs1 mgt1 strain (AID 161);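 further: 0% = growth of cultures given vehicle only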; details: S. cerevisiae sgs1 mgt1 strain, stronger effect = higher value
Outline: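 Mutant yeast exposed to compound; growth scored against vehicle-only wells.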

[9] = NCI Yeast Anticancer Drug Screen. Data for the CLN2oe strain (AID 163);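 further: 0% = growth of vehicle-only control cultures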; details: S. cerevisiae CLN2oe strain, stronger effect = higher value
Outline: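 Inhibition relative to vehicle-treated yeast is reported. Cells: strain with genetic alteration in cell-cycle control, grown with compound.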

[10] = NCI Yeast Anticancer Drug Screen. Data for the cln2 rad14 strain (AID 165);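 further: 0% = growth equal to vehicle treated cultures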; details: S. cerevisiae cln2 rad14 strain, stronger effect = higher value
Outline: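 Each compound was tested on cln2 rad14 yeast. Inhibition of growth was calculated against vehicle-exposed controls.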

[11] = NCI Yeast Anticancer Drug Screen. Data for the bub3 strain (AID 167); details: S. cerevisiae bub3 mutant strain, stronger effect = higher value
Outline: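 In this screen, a yeast mutant lacking normal mitotic checkpoint function is challenged with compound. Relative growth versus vehicle gives the inhibition value.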

[12] = NCI Yeast Anticancer Drug Screen. Data for the sgs1 strain (AID 173);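 further: 0% = growth of vehicle-only control cultures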; details: S. cerevisiae sgs1 mutant, stronger effect = higher value
Outline: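 Screen format: yeast with repair or checkpoint alterations, compound exposure, growth read relative to vehicle.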

[13] = NCI Yeast Anticancer Drug Screen. Data for the mlh1 rad18 strain (AID 175); details: S. cerevisiae mlh1 rad18 strain growth inhibition, stronger effect = higher value
Outline: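 Vehicle-treated cultures served as the reference for growth inhibition in a yeast strain carrying DNA damage repair alterations exposed to each compound.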

[14] = NCI Yeast Anticancer Drug Screen. Data for the rad18 strain (AID 177); details: S. cerevisiae rad18 mutant growth inhibition, stronger effect = higher value
Outline: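 Test articles were incubated with altered yeast defective in DNA damage repair. Results are given as inhibition of growth versus vehicle.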

[15] = NCI Yeast Anticancer Drug Screen. Data for the wt2 strain (AID 169);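 further: 0% = growth of vehicle-treated yeast cultures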; details: S. cerevisiae wt2 strain growth inhibition, stronger effect = higher value
Outline: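 Inhibition of yeast growth was determined after compound treatment, normalised to controls receiving only vehicle.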

[16] = at 5.0 µM (retest, dose inferred, filed as 0.5)
[17] = at 50.0 µM (retest, dose inferred, filed as 5.0)

Measured: growth inhibition

Fc1ccc(Nc2ccc3ccccc3c2)cc1
inactive: [1]; at 1.2 µM -1% | [1]; at 3.7 µM -2% | [1]; at 11.0 µM -3% | [1]; at 33.0 µM 17% | [2]; at 1.2 µM -1% | [2]; at 3.7 µM 0% | [2]; at 11.0 µM -2% | [2]; at 33.0 µM 21% | [2]; at 100.0 µM 41% | [3]; at 1.2 µM -3% | [3]; at 3.7 µM -3% | [3]; at 11.0 µM -1% | [3]; at 33.0 µM 4% | [3]; at 100.0 µM 7% | [4]; at 1.2 µM -2% | [4]; at 3.7 µM -1% | [4]; at 11.0 µM -2% | [4]; at 33.0 µM 54% | [5]; at 1.2 µM -6% | [5]; at 3.7 µM -48% | [5]; [16] -1% | [5]; at 11.0 µM 8% | [5]; at 33.0 µM 4% | [5]; [17] 64% | [6]; at 1.2 µM -1% | [6]; at 3.7 µM 0% | [6]; [16] -2% | [6]; at 11.0 µM -3% | [6]; at 33.0 µM 25% | [7]; at 1.2 µM -1% | [7]; at 3.7 µM 2% | [7]; at 11.0 µM 2% | [7]; at 33.0 µM 55% | [8]; [16] -4% | [9]; at 1.2 µM 2% | [9]; at 3.7 µM -2% | [9]; at 11.0 µM -1% | [9]; at 33.0 µM -11% | [9]; at 100.0 µM 44% | [10]; [16] -3% | [10]; [17] 67% | [11]; at 1.2 µM 0% | [11]; at 3.7 µM -7% | [11]; [16] 0% | [11]; at 11.0 µM -6% | [11]; at 33.0 µM -9% | [11]; [17] 12% | [12]; at 1.2 µM -2% | [12]; at 3.7 µM 0% | [12]; at 11.0 µM 2% | [12]; at 33.0 µM 63% | [13]; [16] -3% | [13]; [17] 69% | [14]; at 1.2 µM 0% | [14]; at 3.7 µM 1% | [14]; at 11.0 µM 0% | [14]; at 33.0 µM -1%
active: [1]; at 100.0 µM 78% | [4]; at 100.0 µM 94% | [5]; at 50.0 µM 91% | [5]; at 100.0 µM 89% | [6]; [17] 84% | [6]; at 50.0 µM 90.2% | [6]; at 100.0 µM 93% | [7]; at 100.0 µM 97% | [8]; [17] 86% | [8]; at 50.0 µM 91.2% | [10]; at 50.0 µM 92.1% | [11]; at 50.0 µM 92.8% | [11]; at 100.0 µM 88% | [12]; at 100.0 µM 95% | [13]; at 50.0 µM 93.5% | [14]; at 100.0 µM 91%

Cc1cccc(C)c1NC(=O)CCC(=O)C(C)C(=O)c1ccc(O)cc1 (stereo unspecified)
inactive: [1]; at 1.2 µM 2% | [1]; at 3.7 µM 1% | [1]; at 11.0 µM 2% | [1]; at 33.0 µM 1% | [1]; at 100.0 µM 0% | [2]; at 1.2 µM -1% | [2]; at 3.7 µM -2% | [2]; at 11.0 µM -1% | [2]; at 33.0 µM -1% | [2]; at 100.0 µM -2% | [3]; at 1.2 µM 0% | [3]; at 3.7 µM -1% | [3]; at 11.0 µM 1% | [3]; at 33.0 µM 1% | [3]; at 100.0 µM 8% | [4]; at 1.2 µM -1% | [4]; at 3.7 µM 4% | [4]; at 11.0 µM -3% | [4]; at 33.0 µM -2% | [4]; at 100.0 µM -5% | [5]; at 1.2 µM -1% | [5]; at 3.7 µM 0% | [5]; [16] 1% | [5]; at 11.0 µM 1% | [5]; at 33.0 µM 1% | [5]; [17] 2% | [5]; at 50.0 µM 57.6% | [5]; at 100.0 µM 0% | [6]; at 1.2 µM -6% | [6]; at 3.7 µM -5% | [6]; [16] -2% | [6]; at 11.0 µM -6% | [6]; at 33.0 µM -3% | [6]; [17] 8% | [6]; at 50.0 µM 15.1% | [6]; at 100.0 µM -5% | [7]; at 1.2 µM -1% | [7]; at 3.7 µM 2% | [7]; at 11.0 µM 2% | [7]; at 33.0 µM 0% | [7]; at 100.0 µM -1% | [8]; [16] 0% | [8]; [17] 5% | [8]; at 50.0 µM 23.2% | [9]; at 1.2 µM -5% | [9]; at 3.7 µM -4% | [9]; at 11.0 µM -3% | [9]; at 33.0 µM 1% | [9]; at 100.0 µM -3% | [10]; [16] -2% | [10]; [17] 2% | [10]; at 50.0 µM 50% | [11]; at 1.2 µM -2% | [11]; at 3.7 µM -2% | [11]; [16] 0% | [11]; at 11.0 µM -2% | [11]; at 33.0 µM -2% | [11]; [17] 7% | [11]; at 50.0 µM 11.8% | [11]; at 100.0 µM 5% | [15]; at 1.2 µM -1% | [15]; at 3.7 µM -1% | [15]; at 11.0 µM 0% | [15]; at 33.0 µM 0% | [15]; at 100.0 µM -1% | [12]; at 1.2 µM -2% | [12]; at 3.7 µM -2% | [12]; at 11.0 µM -2% | [12]; at 33.0 µM -2% | [12]; at 100.0 µM 0% | [13]; [16] -1% | [13]; [17] 6% | [13]; at 50.0 µM 6.95% | [14]; at 1.2 µM -2% | [14]; at 3.7 µM -1% | [14]; at 11.0 µM 0% | [14]; at 33.0 µM -2% | [14]; at 100.0 µM 0%

— PubChem BioAssay (NCI)
